Shown is part of a subset that was picked to be rich in hits.
Pf Dd2 inh = qHTS Primary assay for Inhibitors of Plasmodium falciparum Dd2 growth in vitro. P. falciparum Dd2 growth, SYBR Green, 72 h. Potency, µM (series often up to 28.9 µM), for the others: at the top dose activity, negative = inhibition, most hits filed as inhibitors. actives 4.3% (n = 120,000); active = well fitted inhibition curve with a large enough effect;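 also: plate controls were DMSO vehicle for no effect and reference drug for full effect; nearly all actives have a fitted effect of over 65% in size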
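Readout: SYBR Green fluorescence, 485 nm excitation, 535 nm emission, after ~16 h lysis at 37C. Before that, Dd2-infected red cells (2.5% hematocrit) grew 72 h with compound, 29 uM top final concentration.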
* = called active by the depositor; i = inactive; [ ] = dose if it differs, or a comment. Potency is read from the fitted curve at half-maximal effect.

SMILES	Pf Dd2 inh
O=C(O)C1(Oc2ccccc2F)CCN(Cc2ccc(CO)o2)CC1	-12.8%
CCn1cc(C(=O)NCCCN2CCCC(C)C2)c(=O)c2cc(S(=O)(=O)N(C)C3CCCCC3)ccc21 (stereo not drawn)	1µM*
O=C(Cc1c[nH]c2ncc(-c3ccsc3)cc12)NCc1cccnc1	i
O=C1NC[C@@H](CCC(=O)N2CCN(c3ccccc3)CC2)N2C[C@@H](NCc3ccccc3)C[C@@H]12	-24.1%
CO[C@H]1C(=O)N(C2CCN(C(=O)Nc3ccccc3)CC2)[C@H]1c1ccncc1	-7.4%
c1ccc(Nc2cnc3ccc(N4CCOCC4)nn23)cc1	i
CN1CC[C@H]2CN(S(=O)(=O)c3ccc(NC(N)=O)cc3)C[C@H]21	-5.1%
O=C(NC1CC(=O)N(c2ccccc2)C1)c1ccc(S(=O)(=O)N2CCOCC2)cc1 (stereo not drawn)	i
O=C(c1ccc2c(Cl)c3c(nc2c1)CCCC3)N1CCN(c2ccccc2F)CC1	24.4%
CCOC(=O)C1CCN(C(=O)c2ccc3c(=O)n4nc(Nc5ccccc5)sc4nc3c2)CC1	-17.9%
CCOc1ccc(CN(CCc2ccc3c(c2)OCO3)Cc2ccc(CC)cc2)cc1	-14.3%
COCC(=O)NCC1(COc2cccnc2)C[C@@H](O)[C@@H](O)C1 (stereo partly drawn)	16.4%[44.1 µM]
CN(C)c1cccc(-c2cnc3[nH]cc(CC(=O)NCc4cccnc4)c3c2)c1	8.91µM*
Cc1cccc(-n2ncc3c(N4CCN(c5ccccc5)CC4)ncnc32)c1	44.0%
CC(=O)Nc1ccc(CN2CCC3(C2)NC(=O)c2ccccc2O3)cc1 (stereo not drawn)	i
CC(O)c1cc2n(n1)CCCN(C(=O)CCc1cn3ccccc3n1)C2 (stereo not drawn)	-1.6%
Cc1ccc(C(=O)N2CCN(C(=O)c3nnn4c3COC(c3ccc(Cl)cc3)C4)CC2)s1 (stereo not drawn)	2.82µM*
COCCc1noc(-c2ccccc2OC2CN(C(=O)c3ccncc3)C2)n1	10µM*
C#C[C@H]1CN2CC[C@H]1C[C@@H]2COC(=O)Nc1ccc(OC(F)(F)F)cc1	11.2µM*
Fc1cccc(CN2CCNc3cc(Nc4ccccc4)ncc3C2)c1	-18.1%[44.1 µM]
Cc1ccccc1C(=O)Nc1ccc2nc(SCCOc3ccccc3)sc2c1	i
CC(C)N1CCC(CCN2C(=O)[C@H]3CN(C)C[C@H]3C2=O)CC1	-19.7%
COCc1cc(C[C@@H]2C[C@H](NCc3cccnc3)C2(C)C)no1	-9.3%[44.1 µM]
COc1ccccc1-c1cc([C@H]2CN3CC[C@H]2C[C@@H]3CNC(=O)c2ccc(C)cc2)n(C)n1	i
c1cncc(CN2CC[C@H](c3nc4ccccc4[nH]3)C2)c1	-21.2%[44.1 µM]
SMILES	Pf Dd2 inh
CC(C)C[C@@H]1N[C@H](C(=O)NCc2ccccc2Cl)Cc2c[nH]c3cccc1c23	i
CN1CCC(N[C@H]2C[C@@H](Cc3cc(C(C)(C)C)on3)C2(C)C)CC1	5.01µM*
CCc1cn(C[C@@H](C(=O)O)N(C)C)c(=O)[nH]c1=O	23.3%[44.1 µM]
CCN1C(=O)CCN(S(=O)(=O)c2ccc3c(c2)CCC3)CC12CCOCC2	i
CCC(O)C1CCN(Cc2cnc(S(=O)(=O)CC)n2CCc2ccccc2)CC1 (stereo not drawn)	i
CCCCC(=O)NC1CCN(c2cnn(C)c(=O)c2)CC1	6.7%
COc1ccc(OCC(O)Cn2c(=N)n(CCN3CCCCC3)c3ccccc32)cc1 (stereo not drawn)	7.94µM*
COc1ccc(-c2nc3c(c(SCc4cc(C)ccc4C)n2)Cc2c(CO)cnc(C)c2O3)cc1	-8.3%
CNc1ncc(C(=O)N2CCCC(CC=C(C)C)(C(=O)O)C2)cn1 (stereo not drawn)	3.0%
O=C(c1ccn(C(F)F)n1)N1CCc2nc(-c3ccc(Cl)cc3)[nH]c2C1	12.6µM*
CC1=C(c2ccc(C)c(C)c2)S(=O)(=O)N=C1N1CCC(C(=O)Nc2ccc(Cl)cc2)CC1	i
O=C(c1ccc(N2CCC(NCC(c3ccccc3)c3ccccc3)CC2)cc1)N1CCCC(O)C1 (stereo not drawn)	11.2µM*
COc1ccccc1C(=O)NCCC1CCN(C(=O)Nc2ccc(C)cc2)CC1	i
O=C(Nc1cccc(Cl)c1)N1CCOC(CN(CC2CC2)C(=O)c2cccc(F)c2)C1 (stereo not drawn)	4.47µM*
CS(=O)(=O)N1CCC(OC2CCN(C(=O)Nc3ccc4c(c3)OCCO4)CC2)CC1	i
Cc1ccc(NC(=O)N2CCc3c(c4ccccc4n3C)C2)cc1	i
COCC(=O)N1CCC2(CC1)OC(=O)N(Cc1cccc(OC)c1)C2(C)c1cccnc1 (stereo not drawn)	-10.2%[44.1 µM]
CC(c1ccc(-c2ccc(CC(=O)O)cn2)cc1)N1CCCCC1 (stereo not drawn)	-8.7%
COCC1CN(C)CC12CCN(Cc1ccc(OC)cc1)CC2 (stereo not drawn)	i
CC(C)(C)NC(=O)N1[C@H]2CC[C@@H]1c1cncnc1C2	19.7%
COCCN1CCC(N2CCN(C(=O)c3ccc(F)cc3F)CC2)C1=O (stereo not drawn)	-1.6%
COc1ccccc1CCN1CCC(CN(C)C(=O)CCc2ccccc2Cl)CC1	8.91µM*
c1ccc(CN2CCCC3(CC(c4ccccn4)=NO3)C2)cc1 (stereo not drawn)	-3.7%
Cc1ccc(OCC(=O)N2CC3CC(C2)[C@H]2CCCC(=O)N2C3)cc1 (stereo partly drawn)	4.0%

High-throughput results deposited in PubChem by National Center for Advancing Translational Sciences (NCATS).
